# Reference: PubChem BioAssay (NCI)
# This is part of a sample that, as a whole, favours compounds with a hit. Of some 83,000 tested, about 20% had one in any assay.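 Growth was measured after 48 h exposure to one concentration of compound in 96-well plates. Values under 10 count as active.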 Calls of active or inactive are those of the source.
# System: NCI/ADR-RES ovarian
# Assay: NCI-60 one-dose screen, 48 h (100 = growth as untreated, 0 = no growth, -100 = all killed)
# Details: 10 µM unless noted
row,SMILES,growth
1,CC1CN(c2oc(-c3ccccc3)nc2C#N)CC(C)O1 (stereo not given),107% (inactive)
2,NC(=O)CCCN1C/C(=C\c2ccccc2)C(=O)c2ccccc21,109% (inactive)
3,Cc1ccc(S(=O)(=O)NCCCNc2cc(-c3cn(C(C)(C)C)nc3-c3cccc(O)c3)ccn2)cc1,72.4% (inactive)
4,Cc1nc2ncccc2nc1Nc1ccc(S(=O)(=O)Nc2ccccn2)cc1,98.2% (inactive)
5,COc1ccc(NC(=O)c2c(Nc3ccc(OC)cc3OC)n[nH]c2N)c(OC)c1,101% (inactive)
6,CCOC(=O)c1cn2c3c(cc(C)cc3c1=O)C(=O)/C(=C/c1ccccc1)C2,93.9% (inactive)
7,N=c1ccc2nc3ccc(N)cc3sc-2c1,9.73% (active)
8,CC12CCC3C4(C)COC(c5ccccc5Cl)OC4CCC3(C)C1CC(C1=CCOC1=O)O2 (stereo not given),63.2% (inactive)
9,C=C1CCC2C(C)(CO)C(O)CCC2(C)C1CC(NCc1ccccc1)C1=CCOC1=O (stereo not given),95.9% (inactive)
10,c1cc(C2=N[C@@H]3c4ccccc4C[C@@H]3O2)nc(C2=N[C@@H]3c4ccccc4C[C@@H]3O2)c1,98.7% (inactive)
11,COC1=C(OC)C(=O)C(CCCCCCCCCC[P+](c2ccccc2)(c2ccccc2)c2ccccc2)=C(C)C1=O,60.7% (inactive)
12,COc1ccc(-c2cc(-c3ccccc3)nc(SCCCC(=O)NO)n2)cc1OC,-12.3% (active)
13,N=C(N)c1ccc(-c2cc(Cl)cc(Cl)c2)cn1,94.2% (inactive)
14,Nc1cccc(-c2nc3sccn3c2-c2ccnc(NCCNS(=O)(=O)c3ccc(C(F)(F)F)cc3)n2)c1,71.5% (inactive)
15,C=C1CCC2C(C)(CO)C(O)CCC2(C)C1C/C=C1/C(=O)OCC1O/C=C/c1ccccc1 (stereo not given),73.9% (inactive)
16,CCN(CC)CCC(CNc1ccnc2cc(Cl)ccc12)c1ccccc1 (stereo not given),83.2% (inactive)
17,COc1ccc(-c2ccc(-c3ccc(C(=N)N)cn3)s2)cc1OC,108% (inactive)
18,Cn1cnc2c(N3CCN(C(=O)OCc4ccc5c(Cl)cc(Cl)c(O)c5n4)CC3)nc(Cl)nc21,35.3% (inactive)
19,C=C1CCC2C(C)(CO)C(O)CCC2(C)C1C/C=C1/C(=O)OCC1Oc1ccccc1C (stereo not given),81.1% (inactive)
20,COc1ccc(S(=O)(=O)NCCCNc2nccc(-n3ccc4cccnc43)n2)cc1,91.1% (inactive)
21,CCN(CC)CCC(CNc1ccnc2cc(Cl)ccc12)c1ccc(Cl)cc1 (stereo not given),23.4% (inactive)
22,N=C(N)c1ccc(-c2ccc(-c3ccc(-c4cccs4)s3)s2)cc1,98.6% (inactive)
23,COc1ccc(Nc2nn3c(C)cc(C)nc3c2C(=O)Nc2ccc(C)cc2)c(OC)c1,105% (inactive)
24,CCCCCCN1CSC(=S)N(CCCCCC)C1,89.9% (inactive)
25,O=C(NS(=O)(=O)c1ccccc1)n1cc(-c2ccncc2)c(-c2ccc(Cl)c(O)c2)n1,102% (inactive)
